# How the values were obtained:
# TIE2 = test system: T1, TIE2
# T1 construct: gene TEK
# TRKA = test system: T2, TRKA
# T2 construct: gene NTRK1
# TRKC = test system: T3, TRKC
# T3 construct: gene NTRK3
# YANK3 = test system: T4, YANK3
# T4 construct: gene STK32C
# YSK1 = test system: T5, YSK1
# T5 construct: gene STK25
# [1] = test system: TYK2(JH1domain-catalytic)
# VEGFR2 = test system: T6, VEGFR2
# T6 construct: gene KDR
# YANK1 = test system: T7, YANK1
# T7 construct: gene STK32A
# 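Note: kd values determined as follow-up on hits from a single-replicate KINOMEscan panel screen.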
compound,measurement,setting,value
NC(=O)c1nnc2ccccc2c1N,Kd,TIE2,> 10 µM
O=C(Nc1ccccc1)Nc1cccc(Oc2ccc3nccn3n2)c1,Kd,TIE2,> 10 µM
Cc1ccccc1-n1cnc2c(N)ncnc21 [SKF-97510],Kd,TLK1,> 10 µM
COc1ccc(Nc2nccc(-c3cccc(NC(=O)c4cc5cc(F)ccc5[nH]4)c3)n2)cc1 [GSK1229782],Kd,TNIK,0.82 µM
Cc1ccc(-c2cc(-c3c[nH]nc3-c3ccccn3)ccn2)cc1 [GW684088],Kd,TNIK,0.16 µM
same,Kd,WNK4,> 10 µM
Cc1ccc(C(=O)Nc2ccc(Nc3ccnc4cc(-c5ccccn5)ccc34)cc2O)cc1.Cl [GW440146],Kd,TNK2,0.12 µM
Cc1cc(-c2ccc3c(c2)CC[C@@H](N[C@@H](C)c2ccccc2)C3)cnc1N.Cl [GW412617],Kd,TRKA,2.5 µM
COc1cccc(NC(=O)NC2CCN(c3ccnc(Nc4ccc(F)cc4)n3)C2)c1 (centres unmarked) [GSK1379721],Kd,TRKC,0.31 µM
Cn1ccc2ncnc(Oc3ccc(Nc4nc5ccccc5[nH]4)cc3)c21,Kd,TRPM6,> 10 µM
CS(=O)(=O)c1ccc(-c2nc3n(c2-c2ccncc2)CCC3)cc1 [SKF-105942],Kd,TSSK1B,> 10 µM
same,Kd,YANK3,> 10 µM
CCCc1ccc(S(=O)(=O)NC2CCN(c3ccnc(Nc4ccc(F)cc4)n3)C2)cc1 (centres unmarked) [GSK1379715],Kd,TSSK1B,> 10 µM
same,Kd,YANK3,> 10 µM
same,Kd,YSK1,> 10 µM
Cc1cccc(-c2cc(Nc3ccncc3)c3ccccc3n2)n1 [GSK223675],Kd,TXK,> 10 µM
Cl.Oc1ccc(-c2nc(-c3ccccc3)[nH]c2-c2ccncc2)cc1 [SB-428218],Kd,[1],> 10 µM
Cc1csc(-c2nc(Nc3ccncc3)c3ccccc3n2)n1 [GW869640],Kd,[1],> 10 µM
Cn1ccc2ncnc(Oc3ccc(NC(=O)Nc4ccccc4)cc3)c21,Kd,VEGFR2,0.045 µM
CCn1c(-c2cccnc2O)nc2cnccc21 [SB-736715],Kd,WEE2,> 10 µM
Nc1ncnc2[nH]c(-c3ccccc3)nc12 [AH5015],Kd,YANK1,> 10 µM
Cn1cncc1-c1ccc2ncnc(Nc3ccc(OCc4ccccc4)cc3)c2c1 [GW320571],Kd,YANK1,> 10 µM
CCn1c(-c2ccccn2)nc2cnccc21 [SB-736398],Kd,YSK1,> 10 µM

# — paper PMC5540273 (PLoS ONE, 2017)
